Measured values taken from PubChem BioAssay (NCI).
The panel holds about 79,000 compounds, 15% with a hit somewhere; the sample as a whole holds those more often. A number with no mark means an inactive call. Active and inactive are the calls of the source. Cut-off read from the data, not from the text of the source: active = growth inhibition above about 70%; inactive = the rest.

Tests used:
[1] = NCI Yeast Anticancer Drug Screen. Data for the rad50 strain (AID 155);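 note: 0% = growth of vehicle-only cultures of the same strain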; details: S. cerevisiae rad50 strain growth inhibition; at 50.0 µM; hits give high values
In short: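 Yeast carrying a defined DNA repair defect were exposed to test compounds, and growth was compared with vehicle-treated controls to give percent inhibition.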

[2] = NCI Yeast Anticancer Drug Screen. Data for the mec2-1 strain (AID 157); details: S. cerevisiae mec2-1 strain, at 50.0 µM, hits give high values
In short: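 Growth inhibition is read against vehicle-treated controls after compound exposure of the mec2-1 yeast strain, which is defective in DNA damage repair or cell cycle control.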

[3] = NCI Yeast Anticancer Drug Screen. Data for the sgs1 mgt1 strain (AID 161);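 note: 0% = growth of cultures given vehicle only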; details: S. cerevisiae sgs1 mgt1 strain, at 50.0 µM, hits give high values
In short: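 Yeast cells carrying a defined DNA-repair defect were exposed to test compounds. Growth inhibition was measured relative to vehicle-treated controls.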

[4] = NCI Yeast Anticancer Drug Screen. Data for the cln2 rad14 strain (AID 165);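 note: 0% = growth equal to vehicle treated cultures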; details: S. cerevisiae cln2 rad14 strain, at 50.0 µM, hits give high values
In short: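 Growth inhibition, relative to vehicle-treated controls, is the read-out. The test organism is a yeast strain with defined genetic alterations, cln2 rad14.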

[5] = NCI Yeast Anticancer Drug Screen. Data for the bub3 strain (AID 167); details: S. cerevisiae bub3 mutant strain, at 50.0 µM, hits give high values
In short: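 Compounds were applied to a genetically altered yeast strain carrying a cell-cycle control defect. Growth inhibition was scored against vehicle-treated controls.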

[6] = NCI Yeast Anticancer Drug Screen. Data for the mlh1 rad18 strain (AID 175); details: S. cerevisiae mlh1 rad18 strain growth inhibition; at 50.0 µM; hits give high values
In short: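 Cells of a genetically altered yeast strain, deficient in DNA damage repair, were treated with compound. Their growth was then compared with that of vehicle-treated cultures to give inhibition.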

Structure (SMILES) | growth inhibition [1] | growth inhibition [2] | growth inhibition [3] | growth inhibition [4] | growth inhibition [5] | growth inhibition [6]
CCCCOCCOCCOS(=O)(=O)c1ccc(C)cc1 | 11.1% | 1.6% | 12.6% | 5% | 10.2% | 13.9%
CCC/C=N/NC(=O)CCCCCCCCCCCCCCCCC | 7.35% | 7.95% | 16.9% | -8.2% | 7.7% | 14.3%
O=S(=O)(O)c1cc(S(=O)(=O)O)c2c(N=Nc3cccc4ccccc34)c(O)ccc2c1 | 0.8% | -9.25% | -35.5% | -18.1% | -35.9% | 1.55%
CCOC(=O)/C=C1\CONC(c2ccc(OC)cc2)=N1 | -9.1% | -5.3% | -12.4% | -19.2% | 3.4% | 2%
NC(=O)C1CCN(S(=O)(=O)c2ccccc2)CC1 | -0.85% | -9.1% | 8.55% | -37.6% | -1.5% | -18.4%
CCCC(=O)OC1C=C2N3C(=O)C4CC56C(=CC(OC(C)=O)C7OC75)N4C(=O)C3CC26C2OC12 (stereo not drawn) | 83.3% (active) | 84.2% (active) | 89.7% (active) | 78.8% (active) | 76.3% (active) | 85.2% (active)
CCCCC1CC(c2ccc(Cl)cc2)=NO1 (stereo not drawn) | 26.9% | -7% | 16.6% | -1.55% | 3.75% | 20.2%
CCN(CC)c1ccc(NC(C)=O)c(C)c1 | -16.2% | 21.1% | 9.65% | -15.8% | 18.1% | 3.3%
O=C(O)CCCCCN1C(=O)c2cccc([N+](=O)[O-])c2C1=O | 17.6% | 10% | 22.5% | 19.2% | 12.3% | 12.7%
c1ccc(-c2nnc(SCc3nc4ccccc4[nH]3)o2)cc1 | 5.65% | 9.75% | 29.8% | 36.3% | 20.4% | 52%
CC/C(=N\NS(=O)(=O)c1ccc(C)cc1)c1ccc(Br)cc1 | 27.4% | -7.2% | -1.6% | -7.3% | -3.6% | 3.4%
CC1=Nc2c(C#N)ncn2N=C(C)C1 | 31.9% | 0.25% | 17.5% | 41.4% | 28.8% | -19.1%
CC1=CC(=O)C(c2ccccc2)CC1 (stereo not drawn) | -0.2% | -5.65% | 14.8% | -32.7% | -0.75% | -5.3%
NC1=NS(=O)(=O)Nc2nc(-c3ccccc3)c(-c3ccccc3)nc21 | -24.6% | -10.2% | 12.5% | -0.85% | 2.6% | 7.3%
CCC(=O)CCc1ccc(OC)cc1 | 4.55% | -6.75% | -3.85% | -20.6% | -12.2% | -13.8%
Clc1ccc(C2SCCS2)c(Cl)c1 | 56.8% | 28.2% | 59.1% | 31.8% | 33.8% | 38.5%
NC(=O)C(Cl)=C(Cl)Cl | 2.85% | 10.4% | -2% | -4.75% | -4.8% | 1.65%
NC(N)=NC(N)=Nc1ccc2ccccc2c1 | 58.4% | 12.3% | 17% | 20.3% | 8.6% | 22.6%
C(/C=C/C=C/Nc1ccc(N=Nc2ccccc2)cc1)=Nc1ccc(N=Nc2ccccc2)cc1 | -32.8% | -38% | -26.3% | -1.65% | -25.8% | -30%

Structure (SMILES) | growth inhibition [1] | growth inhibition [2] | growth inhibition [3] | growth inhibition [4] | growth inhibition [5] | growth inhibition [6]
CCCCNc1ccc(S(=O)(=O)c2ccc(NCCCC)c([N+](=O)[O-])c2)cc1[N+](=O)[O-] | 19.6% | 6.6% | 15.2% | -1.4% | 2.35% | -9.8%
[Br][Pt+2][Br].[NH-]c1cccc(F)c1.[NH-]c1cccc(F)c1 | 50.9% | 11.4% | 39.4% | 6.4% | 5.65% | 46.3%
CCCCC(C)(CCN)CCCC | 5.05% | 1.4% | -5.05% | 7.4% | -3% | 0.1%
O=C1OC(=O)C2C3C=CC(CC3)C12 (stereo not drawn) | -1.35% | 4% | -13.3% | -65% | -31.1% | -0.1%
CCN(CC)CCNc1cccc(Cl)c1 | 60.1% | 9.25% | 34.4% | 25.2% | 29.1% | 47.5%
CCN(CC)S(=O)(=O)c1ccc(S(C)(=O)=O)cc1 | -19.8% | -10.9% | -8.05% | -60.1% | 8.35% | -14.2%
CSC1(C)C(=O)Nc2ccccc21 (stereo not drawn) | -4.15% | -9.65% | -0.35% | -20.8% | -36.3% | 3.6%
O=C1c2ccccc2C(=O)N1N1C(=O)c2ccccc2C1=O | 3.95% | -16.8% | -4.45% | 14% | -4.7% | 17.4%
CC/C(C=O)=C\NC(=O)Nc1ccccc1 | 9.35% | -21.6% | 0.8% | -22.9% | -26.6% | 1.1%
O=C(/C=C/c1ccccc1)Oc1ccccc1 | 3.45% | 5.55% | 1.5% | -19.9% | 23.8% | -4.85%
CC(=O)[C@H]1CC[C@H]2[C@@H]3CC[C@@H]4CC(=O)CC[C@]4(C)[C@H]3[C@@H]3O[C@@H]3[C@]12C | -13.2% | 5.4% | -11.1% | -46% | -1.1% | 7.55%
O=C1NC(Cc2ccccc2)C(=O)N2CCCC12 (stereo not drawn) | 2.55% | -6.75% | -12.2% | -18.1% | -1.15% | 3.35%
Cc1[nH]c(=O)nc(CC(O)(c2ccccc2)c2ccccc2)c1-c1ccccc1 | -31.6% | -38.1% | -22% | 14.2% | -6.05% | -26.1%
CCCCn1cnc2c(N)ncnc21 | -0.05% | -7.75% | -5.45% | -18.1% | 1.45% | -15.5%
Cc1ccc([N+](=O)[O-])cc1S(=O)(=O)O | 24.4% | 13.2% | 21.8% | 11.7% | 20% | 2.45%
CCN(CC)CCOC(=O)c1ccc(NC(=O)Nc2ccc(Br)cc2)cc1 | 4.6% | -4.95% | 30.1% | 0.25% | 8.05% | 11.2%
Cc1cc(N(CCC#N)CCC#N)ccc1/C(N=Nc1ccc(Cl)cc1)=N\NC(=O)c1cc(Cl)ccc1O | -16.6% | -16.1% | -31.1% | -20.2% | -29.6% | -59.5%
O=c1c2ccccc2oc2cc([N+](=O)[O-])cc([N+](=O)[O-])c12 | -15.9% | -16.2% | -14.4% | 38.4% | 0.9% | -60.6%
CC1(CBr)COC(c2ccccc2)(c2ccccc2)OC1 | 18.1% | -2.4% | 20.6% | -31.4% | -22.2% | 28.5%
